This is an account of results in PubChem BioAssay AID2283172 (EPA ToxCast).

Active and inactive are the calls of the source. How the source made its calls: active means hit-call score of the fitted dose curve at least 0.9, where 1 is the maximum; inactive means score below 0.9.

Sequence of human LYN Proto-Oncogene, Src family Tyrosine Kinase (LynB), LYN (gene 4067) (P07948 whole entry, looked up): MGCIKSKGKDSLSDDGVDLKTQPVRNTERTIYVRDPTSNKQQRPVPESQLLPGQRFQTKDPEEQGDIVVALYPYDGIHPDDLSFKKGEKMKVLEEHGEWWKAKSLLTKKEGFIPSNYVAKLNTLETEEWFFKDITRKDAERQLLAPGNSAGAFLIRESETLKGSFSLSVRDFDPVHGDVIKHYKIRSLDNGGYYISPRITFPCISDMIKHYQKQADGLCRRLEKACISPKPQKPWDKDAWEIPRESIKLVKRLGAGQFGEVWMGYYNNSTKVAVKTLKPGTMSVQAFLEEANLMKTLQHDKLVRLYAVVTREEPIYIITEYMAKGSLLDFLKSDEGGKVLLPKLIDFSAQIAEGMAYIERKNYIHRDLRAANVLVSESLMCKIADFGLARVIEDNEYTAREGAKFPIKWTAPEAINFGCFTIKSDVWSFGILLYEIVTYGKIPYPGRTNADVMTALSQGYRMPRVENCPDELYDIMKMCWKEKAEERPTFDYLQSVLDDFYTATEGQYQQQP

This test addresses human LYN Proto-Oncogene, Src family Tyrosine Kinase (LynB), LYN (gene 4067) (UniProt P07948). In words: NVS_ENZ_hLynB: NovaScreen (NVS) Enzymatic Assay for human LYN Proto-Oncogene, Src family Tyrosine Kinase (LynB). The protocol:
NVS_ENZ_hLynB is a biochemical, single-readout assay that uses extracted gene-proteins in a cell-free assay. Measurements were taken 1 hour after chemical dosing in a 384-well plate.NVS_ENZ_hLynB is one of one assay component(s) measured or calculated from the NVS_ENZ_hLynB assay. It is designed to make measurements of enzyme activity, a form of enzyme reporter, as detected with fluorescence intensity signals by Fluorescence and electrophoretic mobility shift technology.Data from the assay component NVS_ENZ_hLynB was analyzed into 1 assay endpoint. This assay endpoint, NVS_ENZ_hLynB, was analyzed in the positive analysis fitting direction relative to DMSO as the negative control and baseline of activity. Using a type of enzyme reporter, loss-of-signal activity can be used to understand changes in the enzymatic activity as they relate to the gene LYN. Furthermore, this assay endpoint can be referred to as a primary readout, because this assay has produced multiple assay endpoints where this one serves a enzymatic activity function. To generalize the intended target to other relatable targets, this assay endpoint is annotated to the kinase intended target family, where the subfamily is non-receptor tyrosine kinase. […]
Consider `CCOCN(C(=O)CCl)c1c(C)cccc1CC`, for which the molecule was called inactive.
